Bioassay records (PubChem)
C diff HTS – C. difficile growth inhibitors, primary screen, HTS | Clostridium difficile clinical isolate growth, OD600, 24 h; active compounds read low | growth activity, negative = inhibition, % at 16 µg/mL (by protocol) | hit rate 0.25% among 86,000 | AID 1259249, 2017;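 active = mean growth activity at or below -80% and every replicate also at or below -80%; inconclusive = mean at or below -80% but some replicate above -80%; inactive = mean growth activity above -80%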
T cruzi growth-1 – T. cruzi intracellular proliferation inhibitors, primary screen, cell-based, beta-gal Tulahuen parasites, NIH3T3 host, luminescence | T. cruzi beta-gal in NIH3T3, GalScreen luminescence, 90 h | inhibition, % at 8.34 µM | hit rate 5.9% among 77,000;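 active = mean inhibition above about 93%, with at least 55% of replicates each passing it, limit read from the data, passing the limit was not always enough; inconclusive = only one of those two conditions holds; inactive = neither condition holds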
T cruzi growth-2 – T. cruzi intracellular proliferation inhibitors, confirmation, cell-based, NIH3T3 host, beta-gal parasite, luminescence, cherry-pick | shares compounds with T cruzi growth-1 | T. cruzi beta-gal in NIH3T3, GalScreen luminescence, 90 h | inhibition, % at 8.35 µM | hit rate 72% among 5,600;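 active = mean replicate inhibition above about 95% and at least 55% of replicates individually reaching it, limit read from the data; inconclusive = only one of the two criteria is met; inactive = neither criterion is met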
T cruzi growth-3 – inhibitors of intracellular T. cruzi replication, confirmation, NIH3T3 host cells, beta-gal parasites, cherry-pick, set 2. shares compounds with T cruzi growth-1. T. cruzi beta-gal in NIH3T3, GalScreen luminescence, 90 h. inhibition, % at 2.09 µM. AID 651740, 2012. hit rate 21% among 5,600;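 active = mean inhibition above about 95%, with at least 55% of replicates also reaching it, limit read from the data; inconclusive = meets just one of the two conditions; inactive = meets neither condition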
NIH3T3 tox – cytotoxicity in mouse NIH/3T3 fibroblasts, confirmation, cytotoxicity control for T. cruzi proliferation inhibitor project, cell-based, cherry-pick, single point; shares compounds with T cruzi growth-1; AID 651742, 2012; hit rate 14% among 5,600; NIH/3T3 viability, CellTiter-Glo ATP luminescence, 90 h; cytotoxicity (signal decrease), % at 8.35 µM;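 active = mean signal decrease across replicates above about 35% based on untreated-well scatter, with enough replicates individually passing, limit read from the data; inconclusive = no rule stated though some were filed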
3T3 cytotox 2 – NIH/3T3 fibroblast cytotoxicity, confirmation, cytotoxicity control, cell-based, cherry-pick, single point, set 2; shares compounds with T cruzi growth-1; NIH/3T3 viability, CellTiter-Glo ATP luminescence, 90 h; inhibition, % at 24.9 µM; hit rate 56% among 5,600;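 active = mean loss of cell viability signal at or above a set limit, and enough replicates individually reaching it; inconclusive = meets only the mean limit or only the replicate share; inactive = meets neither condition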
Of the large screens only hits and unclear results are named; the others gave an inactive call (follow-up assays come after a bar, where shown). The entries come from a sample that favours hits as a whole.

C[C@H](O)C#Cc1ccc2c(c1)O[C@H](CN(C)C(=O)C1CC1)[C@@H](C)CN([C@@H](C)CO)S2(=O)=O	none (no result: C diff HTS)
C[C@@H]1CCCCO[C@H](CN(C)C(=O)Cc2ccccc2)[C@@H](C)CN([C@@H](C)CO)C(=O)c2cc(NS(=O)(=O)c3cn(C)cn3)ccc2O1	none
C[C@@H]1CCCCO[C@@H](CN(C)CC2CCCCC2)[C@@H](C)CN([C@H](C)CO)C(=O)c2cc(NC(=O)Nc3cccc4ccccc34)ccc2O1	T cruzi growth-1 inconclusive | T cruzi growth-2 105 | T cruzi growth-3 105 | NIH3T3 tox inactive | 3T3 cytotox 2 36
CNC(=O)C[C@@H]1CC[C@@H]2[C@H](COC[C@@H](O)CN2Cc2ccccc2F)O1	none (no result: T cruzi growth-1)
COc1ccc(-c2ccc([C@@H]3[C@@H](C#N)N(C(=O)C4CCOCC4)[C@H]3CO)cc2)cc1	none
CCC(=O)N(C)C[C@@H]1Oc2cc(C#CCN(C)C)ccc2S(=O)(=O)N([C@H](C)CO)C[C@@H]1C	none
CCC(=O)N1CC2(C1)CN(C(=O)Nc1ccccc1F)[C@@H](CO)c1c2c2ccc(OC)cc2n1C	none (no result: T cruzi growth-1)
CCC(=O)N(C)C[C@H]1Oc2cc(C#CCN(C)C)ccc2S(=O)(=O)N([C@H](C)CO)C[C@H]1C	none
Cc1ccc(S(=O)(=O)Nc2ccc3c(c2)C(=O)N([C@@H](C)CO)C[C@H](C)[C@@H](CN(C)C(=O)Nc2cccc4ccccc24)OCCCC[C@H](C)O3)cc1	none
CC(C)CC#Cc1ccc([C@H]2[C@@H](CO)N3CCCCN(S(=O)(=O)Cc4ccccc4)C[C@H]23)cc1	T cruzi growth-1 103.1 | T cruzi growth-2 98.2 | T cruzi growth-3 108.5 | NIH3T3 tox inactive | 3T3 cytotox 2 107.7
C[C@@H]1CN([C@H](C)CO)C(=O)c2cccc(NC(=O)Nc3ccc(F)cc3)c2O[C@@H]1CN(C)C(=O)Nc1ccc2c(c1)OCO2	none
C[C@@H]1CN([C@H](C)CO)S(=O)(=O)c2ccc(-c3ccc(F)cc3)cc2O[C@H]1CN(C)C(=O)Nc1ccccc1F	none
COc1cccc(C#Cc2ccc([C@H]3[C@@H](CO)N(C(=O)C4CC4)[C@H]3C#N)cc2)c1	T cruzi growth-1 98 | T cruzi growth-2 103 | T cruzi growth-3 113 | NIH3T3 tox inactive | 3T3 cytotox 2 inactive
COc1ccccc1C#Cc1ccc([C@H]2[C@@H](CO)N3CCCCN(C(=O)C4CCCC4)C[C@H]23)cc1	none
O=C(Cc1ccncc1)NCC[C@@H]1CC[C@H](NC(=O)Nc2ccc(F)cc2)[C@@H](CO)O1	none
COc1cccc(NC(=O)N2CC(=O)N3[C@H](CO)[C@H](c4ccc(C5=CCCC5)cc4)[C@@H]3C2)c1	none (no result: T cruzi growth-1)
C[C@@H]1CCCCO[C@@H](CN(C)C(=O)C2CCCCC2)[C@H](C)CN([C@H](C)CO)C(=O)c2cc(NC(=O)Nc3cccc4ccccc34)ccc2O1	T cruzi growth-1 inconclusive | T cruzi growth-2 109.5 | T cruzi growth-3 105.0 | NIH3T3 tox inactive | 3T3 cytotox 2 inactive
C/C=C/c1ccccc1[C@@H]1[C@@H](C#N)N(C(C)=O)[C@@H]1CO	none (no result: T cruzi growth-1)
Cc1ccc(OC(=O)N(C)C[C@H]2OCc3ccccc3-c3ccccc3C(=O)N([C@H](C)CO)C[C@H]2C)cc1	none (no result: C diff HTS)
Cc1ccc(S(=O)(=O)Nc2ccc3c(c2)C(=O)N([C@H](C)CO)C[C@@H](C)[C@@H](CN(C)S(=O)(=O)c2ccc(Cl)cc2)OCCCC[C@H](C)O3)cc1	T cruzi growth-1 117 | T cruzi growth-2 97 | T cruzi growth-3 107 | NIH3T3 tox inactive | 3T3 cytotox 2 inactive
O=C(CN1CCOCC1)N1CCCCN2[C@H](CO)[C@@H](c3ccc(/C=C/c4ccccc4)cc3)[C@H]2C1	none
C[C@H](O)C#Cc1ccc2c(c1)O[C@H](CN(C)Cc1ccncc1)[C@@H](C)CN([C@H](C)CO)S2(=O)=O	none
C[C@H]1CN([C@@H](C)CO)C(=O)c2cc(C#Cc3ccccc3F)cnc2O[C@@H]1CN(C)C(=O)Cc1ccncc1	T cruzi growth-1 95.2 | T cruzi growth-2 inconclusive | T cruzi growth-3 inactive | NIH3T3 tox inactive | 3T3 cytotox 2 inactive
COc1cccc(-c2cnc3c(c2)C(=O)N([C@@H](C)CO)C[C@H](C)[C@H](CN(C)Cc2ccccc2)O3)c1	none
Cc1ccc(S(=O)(=O)Nc2ccc3c(c2)C(=O)N([C@H](C)CO)C[C@H](C)[C@@H](CN(C)C(=O)Nc2cccc4ccccc24)OCCCC[C@H](C)O3)cc1	T cruzi growth-1 99 | T cruzi growth-2 110 | T cruzi growth-3 105 | NIH3T3 tox inactive | 3T3 cytotox 2 inactive
N#C[C@@H]1[C@@H](c2ccc(-c3ccccc3)cc2)[C@@H](CO)N1C(=O)Cc1ccncc1	none
Cc1ccc(S(=O)(=O)Nc2ccc3c(c2)C(=O)N([C@@H](C)CO)C[C@H](C)[C@@H](CN(C)C(=O)Nc2cccc4ccccc24)OCCCC[C@@H](C)O3)cc1	none
COc1ccc(NC(=O)Nc2cccc3c2O[C@H](CN(C)C(=O)NC(C)C)[C@@H](C)CN([C@@H](C)CO)C3=O)cc1	none
CCNC(=O)C[C@@H]1CC[C@H]2[C@@H](COC[C@@H](O)CN2C(=O)Nc2ccc(Cl)c(Cl)c2)O1	none (no result: C diff HTS)
COc1ccccc1-c1ccc2c(c1)O[C@H](CN(C)S(=O)(=O)c1ccc(F)cc1)[C@H](C)CN([C@@H](C)CO)S2(=O)=O	T cruzi growth-1 99 | T cruzi growth-2 95 | T cruzi growth-3 inactive | NIH3T3 tox inactive | 3T3 cytotox 2 47
C[C@@H](NC(=O)C[C@@H]1CC[C@H](NS(=O)(=O)c2cccc(F)c2)[C@@H](CO)O1)c1ccccc1	none
COc1ccc(S(=O)(=O)N(C)C[C@H]2OCCCC[C@@H](C)Oc3ccc(NC(=O)Nc4ccc5c(c4)OCO5)cc3C(=O)N([C@H](C)CO)C[C@@H]2C)cc1	none
COc1ccc2c3c(n(C)c2c1)[C@@H](CO)N(Cc1ccccc1Cl)CC31CCN(C(=O)CN(C)C)CC1	none (no result: T cruzi growth-1)
COc1ccc(S(=O)(=O)N(C)C[C@H]2OCCCC[C@@H](C)Oc3ccc(NS(=O)(=O)c4ccccc4)cc3C(=O)N([C@@H](C)CO)C[C@H]2C)cc1	T cruzi growth-1 107 | T cruzi growth-2 inconclusive | T cruzi growth-3 inactive | NIH3T3 tox inactive | 3T3 cytotox 2 inactive
C[C@H]1CCCCO[C@@H](CN(C)C(=O)Nc2ccc(F)cc2)[C@@H](C)CN([C@@H](C)CO)C(=O)c2cc(NC(=O)Cc3ccccc3)ccc2O1	T cruzi growth-1 113 | T cruzi growth-2 inactive | T cruzi growth-3 inactive | NIH3T3 tox inactive | 3T3 cytotox 2 inactive
C[C@@H]1CN([C@H](C)CO)S(=O)(=O)c2ccc(C#CCN(C)C)cc2O[C@H]1CN(C)Cc1ccccc1	T cruzi growth-1 107.5 | T cruzi growth-2 97.5 | T cruzi growth-3 inactive | NIH3T3 tox 44.5 | 3T3 cytotox 2 104.2
O=C(C[C@@H]1CC[C@@H]2[C@H](COC[C@@H](O)CN2S(=O)(=O)c2cccc(F)c2)O1)Nc1ccc(-c2ccccc2)cc1	none
